{"source": "PubChem BioAssay (NCI)", "note": "The panel holds about 83,000 compounds, 20% with a hit somewhere; the sample as a whole holds those more often.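 Method: cells in 96-well plates; compound added at one concentration; 48 h incubation; percent growth measured; values under 10 scored active.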 Calls of active or inactive are those of the source.", "data": [{"system": "HL-60(TB) leukemia", "experiment": "NCI-60 one-dose screen, 48 h (100 = growth as untreated, 0 = no growth, -100 = all killed)", "conditions": "10 µM unless noted", "values": [{"smiles": "COc1ccc(-n2ncc3c4nc(OC)c(S(=O)(=O)c5ccccc5)cc4ccc32)cc1", "growth": "107% (inactive)"}, {"smiles": "CC1Cc2c(Cl)ncnc2N(C)c2ccc(O)cc21", "note": "(stereo unspecified)", "growth": "91.4% (inactive)"}, {"smiles": "CC[C@H](Nc1nc(N)nc(C)c1C#N)c1nc2cccc(NCCCCCC(=O)NO)c2c(=O)n1-c1ccccc1", "growth": "39.7% (inactive)"}, {"smiles": "Nc1nc(N)c2cc(Sc3cccc(C(F)(F)F)c3)ccc2n1", "growth": "24.6% (inactive)"}, {"smiles": "COc1ccc(C(=O)/C=C/c2ccccn2)c(O)c1", "growth": "23.4% (inactive)"}, {"smiles": "O=c1c2cc(Cl)ccc2oc2ccc(OCCCCCN3CCCCCC3)cc12", "growth": "54.2% (inactive)"}, {"smiles": "CCOc1ccc(-n2nc(C(=O)NCc3ccccc3OC)nc2-c2cc(OC)c(OC)c(OC)c2)cc1", "growth": "19.1% (inactive)"}, {"smiles": "O=C(CCl)Nc1ccc(Cc2ccc(NC(=O)CCl)cc2)cc1", "growth": "-18.3% (active)"}, {"smiles": "COc1cc2c(c(OC)c1OC)-c1ccc(NNC(=S)N(Cc3cccc(C[N+](Cc4cccc(CNC56CC7CC(CC(C7)C5)C6)c4)(Cc4cccc(CNC56CC7CC(CC(C7)C5)C6)c4)Cc4cccc(CN(C(=S)NNc5ccc6c(cc5=O)[C@@H](NC(C)=O)CCc5cc(OC)c(OC)c(OC)c5-6)C56CC7CC(CC(C7)C5)C6)c4)c3)C34CC5CC(CC(C5)C3)C4)c(=O)cc1[C@@H](NC(C)=O)CC2", "note": "(stereo partly specified)", "growth": "-63.4% (active)"}, {"smiles": "CCS(=O)(=O)N[C@@H]1O[C@H](COC(C)=O)C(OC(C)=O)[C@H](OC(C)=O)C1OC(C)=O", "note": "(stereo partly specified)", "growth": "117% (inactive)"}, {"smiles": "O=S(=O)(NCCCNc1nccc(-c2c(-c3ccccc3)nc3occn23)n1)c1ccc(Cl)cc1", "growth": "101% (inactive)"}, {"smiles": "CCOC(=O)Cc1csc2nc(-c3ccccc3)nn12", "growth": "53% (inactive)"}, {"smiles": "CC(C)(C)c1nn(-c2ccccc2)c2c1CC1(CN2Cc2ccc3c(c2)OCO3)C(=O)c2ccccc2C1=O", "growth": "102% (inactive)"}, {"smiles": "O=[N+]([O-])c1ccc(/C=C/C2(CCl)OCCO2)cc1", "growth": "76.2% (inactive)"}, {"smiles": "CCN(CC)c1ccc(-c2cc(-c3cc(OC)c(OC)c(OC)c3)nc(N3CCOCC3)c2C#N)cc1", "growth": "-43.4% (active)"}, {"smiles": "OC1OC(COC(c2ccccc2)(c2ccccc2)c2ccccc2)C(O)C(O)C1O", "note": "(stereo unspecified)", "growth": "97.4% (inactive)"}, {"smiles": "CCOC(=O)c1c(C)oc2ncnc(N3CCN(C(=O)COc4ccc(C(C)(C)C)cc4)CC3)c12", "growth": "73.9% (inactive)"}, {"smiles": "O=C(NCCc1c[nH]c2ccccc12)C1Cc2ccccc2CN1C(=O)c1ccco1", "note": "(stereo unspecified)", "growth": "82.8% (inactive)"}, {"smiles": "Cc1nc2cc(-n3c(-c4ccc(F)cc4)nc4ccccc4c3=O)ccc2n1Cc1ccccc1", "growth": "57.7% (inactive)"}, {"smiles": "COc1ccc(/C(C)=C(\\c2ccc(OCCN3CCCCCC3)cc2)c2ccc(OC(=O)c3ccccc3)cc2)cc1", "growth": "31.2% (inactive)"}, {"smiles": "O=S(=O)(NCCNc1nccc(-c2c(-c3cccc(F)c3)nc3sccn23)n1)c1ccc(Br)cc1", "growth": "90.5% (inactive)"}, {"smiles": "Nc1c(Cl)cccc1[N+](=O)[O-]", "growth": "112% (inactive)"}, {"smiles": "Fc1ccc(CNc2c3ccccc3nc3ccccc23)cc1", "growth": "21.3% (inactive)"}, {"smiles": "CCCCCc1c(C)[nH]c(/C=C2\\N=C(c3ccc[nH]3)C=C2OCc2ccccc2)c1C", "growth": "-47.5% [100 µM] (active)"}, {"smiles": "O=C1NC(=S)S/C1=C\\N1N=C(c2ccc(Cl)cc2)CC1c1ccc(F)cc1", "note": "(stereo unspecified)", "growth": "99.5% (inactive)"}, {"smiles": "CC(=O)NCNC(C)=O", "growth": "113% (inactive)"}]}]}
